Reference: PubChem BioAssay (NCI)
The panel holds about 83,000 compounds, 20% with a hit somewhere; the sample as a whole holds those more often.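 Percent growth is the endpoint: 0 to 100 indicates growth inhibition (40 means 60% inhibition), 0 means no net growth, and negative values indicate cell death.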 Values without a mark were called inactive. Activity calls are given as the source filed them. The calls were made as follows: active = growth percent below 10; inactive = the rest.

Tests used:
Assay in all cases: NCI-60 one-dose screen, 48 h (100 = growth as untreated, 0 = no growth, -100 = all killed)
Conditions in all cases: 10 µM unless noted
[1] = test system: NCI-H23 lung
[2] = test system: NCI-H226 lung
[3] = test system: NCI-H322M lung
[4] = test system: HOP-62 NSCLC
[5] = test system: NCI-H460 lung
[6] = test system: NCI-H522 lung
[7] = test system: A549/ATCC NSCLC
[8] = test system: 786-0 renal
[9] = test system: COLO 205 colon
[10] = test system: DU-145 prostate
[11] = test system: MALME-3M melanoma
[12] = test system: MDA-MB-231 breast
[13] = test system: RXF 393 renal
[14] = test system: SF-268 CNS
[15] = test system: SF-295 CNS
[16] = test system: SF-539 CNS
[17] = test system: UACC-257 melanoma
[18] = test system: M14 melanoma
[19] = test system: K-562 leukemia

Structure (SMILES)	growth [1]	growth [2]	growth [3]	growth [4]	growth [5]	growth [6]	growth [7]	growth [8]	growth [9]	growth [10]	growth [11]	growth [12]	growth [13]	growth [14]	growth [15]	growth [16]	growth [17]	growth [18]	growth [19]
CCOC(=O)c1ccc2c(c1)[n+](=O)c(C(=O)c1ccc3ccccc3c1)c(C(F)(F)F)n2[O-]	-88.4% (active)	-93.7% (active)	67.2%	-93.8% (active)	-100% (active)	-80.1% (active)	-26.4% (active)	-100% (active)	-100% (active)	-100% (active)	-69.1% (active)	-99.4% (active)	-71.2% (active)	-88.8% (active)	-84.8% (active)	-100% (active)	-71.7% (active)	-100% (active)	–
COc1ccc(C2NC(=O)c3cc4c(cc3N2)OCO4)cc1 (configuration not stated)	8.1% (active)	5.1% (active)	50.4%	27.8%	5.06% (active)	-48.7% (active)	18.9%	37.1%	-22.1% (active)	7.04% (active)	58.7%	31.3%	-2.15% (active)	39.6%	-14% (active)	8.24% (active)	65.8%	-7.7% (active)	–
CN1C(=O)N(C)C2C1NN=c1s/c(=C\c3ccc(C(F)(F)F)cc3)c(=O)n12 (configuration not stated)	39.5%	43.2%	32.4%	31.9%	11.7%	2.74% (active)	31.9%	25.5%	–	9.33% (active)	56%	60.4%	-3.65% (active)	45.1%	10.4%	3.31% (active)	44.6%	16%	10.6%
COc1cc(CN(c2ccc(C)cc2)C2OC(=O)c3ccccc32)cc(OC)c1OC (configuration not stated)	29%	20.1%	60.2%	24.8%	18.4%	31.7%	30.5%	28.9%	-45.5% (active)	25%	63.4%	64.6%	22.3%	34.1%	16.8%	5.91% (active)	94.2%	-10% (active)	–
CCCCCCCCCCCC1=NC(C)(C)CN1C(C)C	49.8%	89.1%	97.7%	54.6%	50.4%	43%	61.1%	54.5%	-53.7% (active)	68.9%	59.8%	53.7%	5.65% (active)	71.9%	62.6%	55.6%	-9.06% (active)	-26.6% (active)	–
CCCCCCCCOC(=O)C(C)OC(=O)OCCOCCOC(=O)OC(C)C(=O)OCCCCCCCC (configuration not stated)	113%	102%	92.4%	105%	107%	114%	102%	104%	119%	104%	89.3%	107%	110%	103%	93.6%	109%	107%	96.5%	–
CS(=O)(=O)c1ccc(C(=O)N/N=C/c2ccccc2O)cc1	54.8%	55.2%	38.4%	28.3%	14.1%	–	38.8%	33%	31.2%	40.4%	63.5%	47.4%	53%	38.4%	38%	55.3%	22.6%	32.5%	40.5%
COc1nccc2c(Sc3ccccc3)nc(N)nc12	98.8%	103%	110%	113%	109%	88.1%	104%	88.9%	–	104%	137%	100%	117%	105%	103%	119%	111%	118%	93%
CCSCC1CC(O)(c2ccccc2)C(c2ccccc2)C(c2ccc(F)cc2)O1 (configuration not stated)	-6.5% (active)	-4.42% (active)	3.59% (active)	-13.3% (active)	-16.3% (active)	10.6%	3.27% (active)	-49.5% (active)	–	3.1% (active)	-37.6% (active)	-8.82% (active)	-12.4% (active)	1.85% (active)	-22.4% (active)	4.38% (active)	4.92% (active)	-45.8% (active)	7.77% (active)
COc1ccc(Cl)cc1Nc1nc(C(F)(F)F)ccc1C(=O)NN	39.9%	24.1%	4.64% (active)	-30.8% (active)	70.3%	–	47.6%	2.09% (active)	12.5%	40%	8.85% (active)	5.57% (active)	-3.01% (active)	26.4%	16.7%	31.2%	28.3%	38%	55.7%
C=C(C)[C@@H]1CC[C@]2(C(=O)NC(COC(=O)C(Cl)Cl)(COC(=O)C(Cl)Cl)COC(=O)C(Cl)Cl)CC[C@]3(C)[C@H](CC[C@@H]4[C@@]5(C)CC[C@H](OC(C)=O)C(C)(C)[C@@H]5CC[C@]43C)[C@@H]12	72%	84.2%	88.8%	82.7%	15.8%	48.1%	27.7%	37.3%	–	50.7%	96.2%	54.1%	42.6%	58.8%	60.9%	76.5%	79.5%	59.9%	25.2%
O=C(Nc1ccccc1)c1cc2ccccc2s1	74.8%	88.4%	75.6%	94.5%	39.7%	–	69.4%	92.8%	95.1%	103%	108%	78.2%	110%	95.6%	96.8%	110%	95.1%	–	87.1%
CCCCOC(=O)c1cc(O)c(O)c(O)c1	88.2%	96.7%	86.5%	76.2%	58.9%	–	64.7%	79.2%	101%	74%	122%	66.4%	82%	53.5%	102%	48.5%	96.4%	–	66.3%
N/N=C(\C(=N\N)c1ccccc1)c1ccccc1	98.8%	88.2%	94.6%	91.7%	108%	86.6%	101%	97.6%	–	113%	88%	111%	118%	103%	105%	103%	107%	96.6%	111%
CC1=C(/C=C/C(C)=C/C=C(C(=O)O)\C(C)=C\C(=O)O)C(C)(C)CCC1	101%	112%	103%	108%	104%	–	93.7%	99.5%	112%	109%	128%	98.6%	106%	100%	130%	93.6%	92.4%	101%	87%
Cc1c2c(cc3c1[nH]c1ccccc13)C=NCC2	88.7%	93%	99.7%	96%	95.5%	75.1%	91.5%	80.8%	–	94.9%	103%	90.4%	84.9%	95.5%	92.4%	92.8%	106%	91%	62.3%
C=C[C@H]1CCC/C=C/[C@@H]2C[C@H](O)C[C@H]2[C@H](O)/C=C/C(=O)O1	-19.1% (active)	3.22% (active)	-7.72% (active)	33.3%	7.05% (active)	-37.8% (active)	8.51% (active)	-53.5% (active)	–	5.86% (active)	-46.4% (active)	-74% (active)	-15.2% (active)	7.6% (active)	17.2%	35.2%	4.69% (active)	-10.6% (active)	9.93% (active)
Cc1cc(N)cc(C)c1-c1c(Br)cc(N)cc1Br	50.9%	69.2%	18.8%	25.1%	17.4%	–	25.2%	26.7%	11.9%	28.6%	14%	42.6%	-22.9% (active)	41.4%	-14% (active)	15.3%	62%	10.8%	8.58% (active)
